Source: PubChem BioAssay (EPA / NIEHS)
Activity calls are given as the source filed them. Rule for the calls: active = hit-call score of the fitted dose curve at least 0.9, where 1 is the maximum; inconclusive = response in the unintended direction; inactive = score below 0.9.

assay: CPHEA_Stoker_NIS_Cytotoxicity: Cytotoxicity Assessment for CPHEA's Radioactive Iodide Uptake (RAIU) Assay for Sodium/Iodide Symporter (NIS) Inhibition, Stoker and Laws Labs (AID 2283897);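 for AC50: active means loss of ATP signal versus DMSO meaning cytotoxicity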
Method: CPHEA_Stoker_NIS is a cell-based, single-readout assay that uses hNIS-HEK293T-EPA, a novel human kidney cell line expressing human NIS, with measurements taken at 2 hours after chemical dosing in a 96-well plate. This radioactive iodide uptake (RAIU) assay is used to identify inhibitors of NIS-mediated iodide uptake. A parallel cytoxicity assay (Cell Titer Glo, Promega) was also run in the same cell line.CPHEA_Stoker_NIS_Cytotoxicity is one of 2 assay components measured from the CPHEA_Stoker_NIS assay. It is designed to make measurements of atp content, a form of viability reporter, as detected with bioluminescence signals by Luciferase-coupled ATP quantitation technology.Data from the assay component CPHEA_Stoker_NIS_Cytotoxicity was analyzed at the endpoint, CPHEA_Stoker_NIS_Cytotoxicity, in the positive analysis fitting direction relative to DMSO as the negative control and baseline of activity. Using a type of viability reporter, measures of ATP content for loss-of-signal activity can be used to understand the viability. To generalize the intended target to other relatable targets, this assay endpoint is annotated to the cell cycle intended target family, where the subfamily is cytotoxicity.
hNIS-HEK293T-EPA cells were seeded with a MultiFlo FX dispenser (BioTek, Winooski, VT) into ScintiPlate-96 microplates (Perkin Elmer, Waltham, MA) at a density of 4.0x10^4 cells per well in 200uL growth media and incubated for 40 hours before experimentation. On day of the assay, carrier-free 125I (Perkin-Elmer, Waltham, MA; specific activity: 17.4Ci/mg) was diluted with Hanks' balanced salt solution (Sigma, St. Louis, MO) supplemented with 10mM HEPES (uptake buffer; pH 7.4) at 5uCi/mL (288pg 125I/mL uptake buffer; 2.30nM). The assay was initiated by washing cells twice with 200uL uptake buffer using a 96-well Tecan HydroSpeed plate washer (Tecan, Mannedorf, Switzerland). Uptake buffer (59.7uL) was then added back to each well. Chemical samples (350nL at 200X) were administered using the HDR tool as previously described to achieve a 1X chemical/0.5% final DMSO concentration with subsequent addition of 10uL of 125I dilution (final [125I]: 329pM; 2.88pg/well) for a final reaction volume of 70uL/well. Cells were incubated at room temperature for 2 hours and then washed twice with 200uL ice cold uptake buffer. All uptake buffer was aspirated from wells, plates were sealed, and read on a MicroBeta2 plate reader (Perkin Elmer, Waltham, MA) using a detection protocol to measure CPM corresponding to intracellular 125I concentration. Each chemical concentration (0.001, 0.01, 0.1, 1.0, 10, and 100uM) was assayed in triplicate with three independent biological replicate plates (3 sequential cell passages). Additionally, a concentration response of NaClO4 (0.001, 0.01, 0.1, 1.0, 10, and 100uM) served as a positive control inhibition curve on each RAIU assay plate. DMSO control wells were assayed on each plate as a measure of maximum iodide uptake for normalization and determination of intra- and inter-assay variation. (Toxicol In Vitro, 2017, 40:66-78).

SMILES | outcome | AC50
CCOC(=O)C(C)Oc1ccc(Oc2cnc3cc(Cl)ccc3n2)cc1 (centres undefined) | inactive | –
S=C([S-])NCCNC(=S)[S-].[Mn+2] | inactive | –
CCCCOC(=O)[C@@H](C)Oc1ccc(Oc2ccc(C(F)(F)F)cn2)cc1 | inactive | –
N#CSCSc1nc2ccccc2s1 | inactive | –
CCOC(=O)NCCOc1ccc(Oc2ccccc2)cc1 | – | 34 µM (active)
c1ccc(Nc2ccccc2)cc1 | inactive | –
COC(=O)CSc1cc(N=c2sc(=O)n3n2CCCC3)c(F)cc1Cl | inactive | –
O=C(Nc1ccc([N+](=O)[O-])cc1Cl)c1cc(Cl)ccc1O | inactive | –
CSC(=O)c1cccc2nnsc12 | inactive | –
CCCCOC(=O)C(C)Oc1ccc(Oc2ccc(C(F)(F)F)cn2)cc1 (centres undefined) | inactive | –
S=C(S)NCCNC(=S)S.[Mn+2].[S-]C([S-])=NCCN=C([S-])[S-].[Zn+2] | inactive | –
O=C(O)c1ccccc1 | inactive | –
CCCCCOC(=O)COc1cc(N2C(=O)C3=C(CCCC3)C2=O)c(F)cc1Cl | inactive | –
CCCN(CCC)C(=O)SCC | inactive | –
C#CCOC(=O)[C@@H](C)Oc1ccc(Oc2ncc(Cl)cc2F)cc1 | inactive | –
Oc1ccc(C(c2ccc(O)cc2)C(Cl)(Cl)Cl)cc1 | – | 39.9 µM (active)
CCCCCCC(C)OC(=O)COc1nc(F)c(Cl)c(N)c1Cl (centres undefined) | inactive | –
CC(=O)[C@H]1CC[C@H]2[C@@H]3CCC4=CC(=O)CC[C@]4(C)[C@H]3CC[C@]12C | – | 9.92 µM (active)
Cc1nn(C)c(Oc2ccccc2)c1C=NOCc1ccc(C(=O)OC(C)(C)C)cc1 | inactive | –
CCOC(=O)COc1cc(-n2ncc(C(F)(F)F)c(C)c2=O)c(F)cc1Cl | inactive | –
N[C@@H](Cc1cc(I)c(Oc2ccc(O)c(I)c2)c(I)c1)C(=O)O | inactive | –
CCOC(=O)C(C)Oc1ccc(Oc2nc3ccc(Cl)cc3o2)cc1 (centres undefined) | inactive | –
C=CCOC(Cn1ccnc1)c1ccc(Cl)cc1Cl (centres undefined) | inactive | –
CC(C)(c1ccc(O)cc1)c1ccc(O)cc1 | inactive | –
CCCN(CCC)c1c([N+](=O)[O-])cc(C(F)(F)F)c(N)c1[N+](=O)[O-] | – | 47.8 µM (active)
CCN(Cc1c(F)cccc1Cl)c1c([N+](=O)[O-])cc(C(F)(F)F)cc1[N+](=O)[O-] | inactive | –
CCCCOCCOCCOCc1cc2c(cc1CCC)OCO2 | inactive | –
CCCCC(CC)CN1C(=O)C2C3C=CC(C3)C2C1=O (centres undefined) | – | 50 µM (active)
CC(C)CCCCCCc1ccc(O)cc1 | inactive | –
